# Results: PMC4336329 (PLoS ONE, 2015)
# Hit rate of the full screen: of about 310,000 compounds, about 14,000 (4.5%) showed an effect of 50% or more. Effects have a minus sign here. What follows is part of a selection rich in strong results, with near analogues and random picks from the rest.
# Molecular target: human ether-à-go-go-related gene (hERG) potassium channel (human, UniProt Q12809)
# Experiment: primary screen, population patch clamp on CHO cells stably expressing hERG; higher = less effect of the substance
# 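Note: peak tail current of the secondary pulse compared with the same well before compound.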
# Chain of human ether-à-go-go-related gene (hERG) potassium channel (Q12809 whole entry, looked up): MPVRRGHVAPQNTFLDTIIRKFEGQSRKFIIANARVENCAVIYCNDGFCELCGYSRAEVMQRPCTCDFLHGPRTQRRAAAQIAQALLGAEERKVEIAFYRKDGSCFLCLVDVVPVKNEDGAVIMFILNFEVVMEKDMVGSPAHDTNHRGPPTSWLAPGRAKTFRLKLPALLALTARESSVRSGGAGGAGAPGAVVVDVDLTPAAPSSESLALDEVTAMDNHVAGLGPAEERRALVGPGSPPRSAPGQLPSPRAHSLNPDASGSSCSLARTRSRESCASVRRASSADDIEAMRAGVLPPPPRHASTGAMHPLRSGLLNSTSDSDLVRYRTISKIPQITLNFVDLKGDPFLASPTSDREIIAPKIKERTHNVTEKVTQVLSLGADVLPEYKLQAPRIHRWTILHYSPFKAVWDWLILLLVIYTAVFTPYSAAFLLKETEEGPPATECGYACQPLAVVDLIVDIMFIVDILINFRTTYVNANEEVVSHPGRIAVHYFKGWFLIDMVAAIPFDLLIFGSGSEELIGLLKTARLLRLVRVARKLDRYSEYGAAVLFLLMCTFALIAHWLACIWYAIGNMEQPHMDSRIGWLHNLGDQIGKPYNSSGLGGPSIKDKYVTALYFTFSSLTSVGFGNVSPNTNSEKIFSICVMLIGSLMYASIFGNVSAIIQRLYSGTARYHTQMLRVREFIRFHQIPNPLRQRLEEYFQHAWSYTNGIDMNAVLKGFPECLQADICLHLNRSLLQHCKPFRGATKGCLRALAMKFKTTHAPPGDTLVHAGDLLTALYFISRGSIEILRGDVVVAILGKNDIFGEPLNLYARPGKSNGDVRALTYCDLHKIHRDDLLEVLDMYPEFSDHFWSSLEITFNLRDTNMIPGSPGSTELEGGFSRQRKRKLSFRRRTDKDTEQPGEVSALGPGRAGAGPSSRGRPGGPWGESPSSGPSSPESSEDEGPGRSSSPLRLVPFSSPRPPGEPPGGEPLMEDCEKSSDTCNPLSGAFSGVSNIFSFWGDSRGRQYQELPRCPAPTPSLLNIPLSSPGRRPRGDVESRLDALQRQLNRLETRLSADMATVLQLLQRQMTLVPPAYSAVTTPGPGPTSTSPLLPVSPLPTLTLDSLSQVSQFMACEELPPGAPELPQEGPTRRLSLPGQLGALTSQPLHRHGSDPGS
row,Compound,"hERG current change (%, negative = inhibition) at 10uM [%]"
1,NC(=O)c1cc2n(n1)C(C(F)(F)F)CC(c1ccco1)N2 (centres unmarked),-7.54
2,Cc1ccc2nc(CSc3nnc4ccccn34)cc(=O)n2c1,13.2
3,COc1ccc(CNCCc2c[nH]c3ccccc23)c(OC)c1OC.O=C(O)C(=O)O,-7.44
4,CCn1cc(/C=C(\NC(=O)c2ccc(OC)c(OC)c2)C(=O)N2CCN(C)CC2)c2ccccc21,-32.8
5,COc1ccccc1Nc1c2ccccc2nc2ccccc12,-71
6,Cc1cccn2c(=O)c3cc(C(=O)NCCc4ccccc4)c(=N)n(Cc4ccco4)c3nc12,-74
7,O=C(c1ccc(-n2cncn2)c([N+](=O)[O-])c1)N1CCN(S(=O)(=O)c2ccc(F)c(F)c2)CC1,-72.7
8,CCC(C)NC(=O)C1CCN(S(=O)(=O)c2ccc(-n3cnnn3)cc2)CC1 (centres unmarked),3.26
9,CCN1CCN(CC(=O)Nc2nc3ccc(C)cc3s2)CC1,-34.5
10,CCCS(=O)(=O)N1CCN(S(=O)(=O)c2ccc(F)cc2)CC1,10.6
11,CCOc1ccccc1OCCNC1CCCC1,8.26
12,CCOc1ccc2c(CC)cc(=O)oc2c1OCC,-18.9
13,O=C(COC(=O)c1ccccc1O)Nc1cc(S(=O)(=O)N2CCCCCC2)ccc1Cl,-9
14,COc1ccc(N(CC(=O)NC2CC3CCC2C3)S(=O)(=O)c2ccccc2)cc1Cl (centres unmarked),-19.4
15,Cc1ccc(/C=N/n2c(COc3ccccc3)n[nH]c2=S)s1,14.6
16,Cc1csc(=O)n1CCC(=O)OCc1nnc(-c2ccc([N+](=O)[O-])cc2)o1,-67.3
17,COc1cc(C(=O)N2CCN(c3ccccc3F)CC2)ccc1OCC(=O)N1CCOCC1,-60.9
18,COc1ccc(CNCCc2c[nH]c3ccccc23)c(OC)c1C.O=C(O)C(=O)O,-60.3
19,CC(C)Oc1cccc(-c2cc(C(=O)NN3CCOCC3)c3ccccc3n2)c1,-60.8
20,CN(C)c1ccc(-c2nnc(-c3cccnc3)o2)cc1,7.04
21,Br.Cc1ccc(C)c(C(=O)CN2C3=NCCCN3c3ccccc32)c1,-69.2

row,Compound,"hERG current change (%, negative = inhibition) at 10uM [%]"
1,C=CCN(CC=C)C(=O)C1CCN(S(=O)(=O)c2ccc(N3CCCC3=O)cc2)CC1,5.01
2,CC1CN(CCOc2ccc(F)cc2)CC(C)O1.O=C(O)C(=O)O (centres unmarked),6.81
3,O=C(COc1ccccc1)N1CCN(S(=O)(=O)c2cccs2)CC1,-31
4,COc1ccc(/C=N/NC(=O)c2cccc(Br)c2)cc1Cn1cc(Cl)cn1,8.83
5,O=C1c2ccccc2C(=O)N1CCSc1ncn[nH]1,19.7
6,COc1ccc(/C=C/C(=O)c2ccc[nH]2)c(OC)c1OC,-4.89
7,CCOc1ccc(C(C)(N)C(=O)O)cc1 (centres unmarked),-2.39
8,Cc1cccc(NC(=O)c2cc3c(=O)n4ccccc4nc3s2)c1,10.8
9,Cc1c(Cl)c([N+](=O)[O-])nn1CCCC(=O)Nc1ccc(Cl)cc1Cl,-45.1
10,Cc1ccc(-c2cc(-c3ccc(C)cc3)[n+](C)o2)cc1.[O-][Cl+3]([O-])([O-])[O-],-68.4
11,CCC(=O)Nc1nnc(S(=O)(=O)N2CCCC2)s1,8.85
12,CCOC(=O)c1c(NC(=O)c2cccs2)sc2c1CCCC2,15.6
13,CCN1CCCC1CNC(=O)Cn1cc2c(n1)CCC(C)C2 (centres unmarked),5.4
14,CCOc1ccc(S(=O)(=O)N2CCC(C(=O)NCCc3ccccc3)CC2)cc1,29.1
15,COc1ccc(-c2nnc(SCc3nnc(-c4ccc(Cl)cc4)o3)n2-c2ccccc2)cc1,-56
16,CC(C)c1nc2cc(Cl)ccc2n(Cc2ccccc2)c1=O,24.6
17,Cc1cc(F)ccc1NS(=O)(=O)c1c(C)nc2scc(C)n2c1=O,-35.8
18,O=C(CCCCn1c(=O)c2ccccc2n(Cc2ccccc2F)c1=O)NC1CCN(Cc2ccccc2)CC1,-9.04
19,O=C(Nc1c(F)cccc1F)c1cnc(N2CCN(c3ccccn3)CC2)c2ccccc12,-4.56
20,Cc1cc(C)c2nc(SC3CCOC3=O)cc(C)c2c1 (centres unmarked),4.23
21,c1ccc2c(CCNc3ncnc4nc[nH]c34)cccc2c1,-6.53

row,Compound,"hERG current change (%, negative = inhibition) at 10uM [%]"
1,CCOC(=O)c1sc(NC(=O)COC(=O)CNC(=O)c2ccco2)c(C(=O)OCC)c1C,4.08
2,CC(N)Cc1ccccc1Sc1ccc(O)cc1.O=C(O)C(=O)O (centres unmarked),-35.5
3,N#Cc1ccccc1NC(=O)CSC1=Nc2ccccc2C2CC=NN12 (centres unmarked),1.95
4,COc1cc(-c2nc(CN3CCN(CC(C)C)C(=O)[C@@H]3C)c(C)o2)ccc1F,-14.2
5,Cc1csc(=O)n1CCC(=O)OCc1nnc(-c2ccccc2)o1,-8.45
6,Brc1ccc(OCc2ccccc2)c(CNCc2ccncc2)c1.Cl,-19.9
7,Cc1ccc2nc(N/N=C/c3ccccc3F)nc(-c3ccccc3)c2c1,0.778
8,O=C(CCN1C(=O)C2C3CCC(C3)C2C1=O)OCC(=O)c1ccccc1 (centres unmarked),9.98
9,CSc1ccc(CN2CCN(C(=O)COc3ccc(C)cc3)CC2)cc1.O=C(O)C(=O)O,-60.4
10,Fc1ccc(-c2nc3ccccn3c2NCc2ccc3c(c2)OCO3)cc1,-24.3
11,CCCCn1c(CN2CCN(C(=O)c3ccco3)CC2)nc2c1c(=O)n(C)c(=O)n2C,-34.1
12,CCCn1c(O)c(/C=C2\C=NN=C2c2ccccc2)sc1=S,7.93
13,O=C(CN1C(=O)COc2ccccc21)NCCN1CCOCC1,11.3
14,CN1CCC(=O)N([C@H](CO)Cc2ccccc2)CC1,12
15,Cc1cccc(NC(=O)Cn2cccc2)c1,-5.5
16,COc1ccc(N2Cc3ccccc3C2)cc1Cl,-59.9
17,CCN(CC)S(=O)(=O)c1cc(NC(=O)[C@@H](NC(N)=O)C(C)C)ccc1C,15.5
18,CNC(=O)COc1coc(CN2CCN(Cc3ccccc3)CC2)cc1=O,1.83
19,COc1ccccc1N1CCN(C(=O)c2cc(=O)c3ccc(C)cc3o2)CC1,-20.7
20,Cc1ccc2cc(C)c3nnc(SCC(=O)NCc4ccco4)n3c2c1,-25.5
